The list is not random: actives were taken first. Their share in the collection is about 3.2%.
AHR activator: AHR activators, primary screen, cell-based, luminescence, luciferase reporter, human; actives 2.5% (n = 320,000); AHR-responsive luciferase reporter cells; activation, % at 5 µM; in the data active = activation above about 47%;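 note: 0% = vehicle wells and 100% = reference agonist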
APOBEC3A inh: APOBEC3A ssDNA deaminase inhibitors, primary screen, selectivity assay for APOBEC3G inhibitor project, biochemical, FAM/TAMRA oligo cleavage fluorescence. DNA dC->dU-editing enzyme APOBEC-3A (Homo sapiens), P31941. recombinant A3A, FAM/TAMRA ssDNA deamination fluorescence. inhibition, % at 20 µM. actives 0.41% (n = 330,000). AID 493011, 2011;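 active = at least 40% inhibition at 20 µM here, with at most 30% in a related deaminase screen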;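 note: plate controls were A3A with DMSO for no effect and wells lacking A3A enzyme for full effect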
Target sequence (P31941 whole entry, looked up): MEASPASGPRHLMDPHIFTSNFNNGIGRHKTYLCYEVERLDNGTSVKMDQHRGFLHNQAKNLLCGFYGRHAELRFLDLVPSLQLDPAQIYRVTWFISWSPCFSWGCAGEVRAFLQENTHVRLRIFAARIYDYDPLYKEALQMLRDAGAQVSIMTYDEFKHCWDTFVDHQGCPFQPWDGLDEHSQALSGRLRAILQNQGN
NTR1 agonist: agonists of human NTR1, primary screen, imaging, U2OS cells, beta-arrestin-GFP, high content | activation, % at 20 µM | AID 493036, 2011 | NTR1-U2OS beta-arrestin-GFP spot imaging, agonist mode | actives 0.17% (n = 330,000);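 active = activation at or above 40% of the spot to cytoplasm intensity ratio, with at least 20 cells analyzed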;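 note: 0% = DMSO without peptide and 100% = 100 nM NTR1 peptide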
A3G deaminase: APOBEC3G DNA deaminase inhibitors, primary screen, biochemical, fluorescence, single-stranded DNA substrate, uHTS. DNA dC->dU-editing enzyme APOBEC-3G (Homo sapiens), Q9HC16. recombinant A3G, ssDNA deamination FAM/TAMRA fluorescence. inhibition, % at 20 µM. actives 0.28% (n = 330,000). AID 493012, 2011;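 active = inhibition of at least 40% at 20 µM, with no more than 30% in the related APOBEC3A deaminase screen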;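 note: plate controls were DMSO wells with A3G for no effect and wells lacking A3G enzyme for full effect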
Target sequence (Q9HC16 whole entry, looked up): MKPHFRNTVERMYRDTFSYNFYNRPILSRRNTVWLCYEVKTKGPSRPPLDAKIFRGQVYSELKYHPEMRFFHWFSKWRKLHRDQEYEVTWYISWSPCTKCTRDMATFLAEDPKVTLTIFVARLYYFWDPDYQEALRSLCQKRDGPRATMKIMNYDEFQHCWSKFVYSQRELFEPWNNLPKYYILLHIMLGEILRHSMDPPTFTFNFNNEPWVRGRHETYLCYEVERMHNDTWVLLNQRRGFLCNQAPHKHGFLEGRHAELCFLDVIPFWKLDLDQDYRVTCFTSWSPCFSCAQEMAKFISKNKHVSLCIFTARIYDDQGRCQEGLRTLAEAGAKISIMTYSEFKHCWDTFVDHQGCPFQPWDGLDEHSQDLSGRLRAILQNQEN
* marks the source's active call; other numbers are inactive results; nt = not tested or not shown.

SMILES	AHR activator	APOBEC3A inh	NTR1 agonist	A3G deaminase
Cc1nn(-c2ccccc2)c(Cl)c1C(=O)OC(C)C(=O)Nc1ccc2c(c1)OCO2 (stereo not drawn)	66*	5	-3	4
Cc1nn(C(C)C(=O)Nc2ccc3c(c2)OCO3)c(C)c1[N+](=O)[O-] (stereo not drawn)	76*	8	1	-1
O=C(c1cc2ncc(Br)cn2n1)N1CCOCC1	-2	10	3	-5
O=C(O)c1c(C(=O)N2N=C3/C(=C/c4ccccc4)CCCC3C2c2ccccc2)cccc1[N+](=O)[O-] (stereo not drawn)	78*	-1	-1	-6
CC(=O)c1cccc(NC(=S)Nc2cccc3ccccc23)c1	54*	-3	2	0
O=[N+]([O-])c1ccc2cn(-c3ccccc3)nc2c1	6	0	0	0
O=C(c1ccc(F)cc1Cl)N1CCN(S(=O)(=O)c2cccs2)CC1	-2	-3	1	-5
Cc1ccc([N+](=O)[O-])c(OCc2ncc(Cl)n2C)c1	55*	1	0	5
O=C(Nc1ccc(Cl)c(Cl)c1)c1ccncc1	65*	7	0	5
CCN1CCN(c2ccc(S(=O)(=O)N3CCCCC3)cc2NC(=O)c2cccc(OC(F)F)c2)CC1	2	39	1	3
COc1ccc2nc(NC(=O)C3CCN(S(=O)(=O)c4cccs4)CC3)sc2c1	2	4	7	-1
CN(C1CCCCC1)S(=O)(=O)c1ccc(S(=O)(=O)N(CC(=O)Nc2ccccc2)C2CC2)cc1	0	1	5	-5
COc1cc(O)c2c(c1)OC(c1ccc(O)cc1)CC2=O (stereo not drawn)	0	-1	2	-7
Cc1ccc(-n2c(N)c(C(=O)N3CCCCC3)sc2=S)cc1	4	-2	0	37
CSc1ccccc1OCc1cc(C(=O)NC(C)Cc2cccc(C)n2)no1 (stereo not drawn)	53*	-4	1	2
Cc1ccc(S(=O)(=O)CCC(=O)Nc2nnc(-c3ccc(F)cc3)o2)cc1	-1	19	1	-10
O=C(NCCc1csc(-c2cccnc2)n1)c1ccc(Br)o1	65*	3	-2	2
c1ccc2c(c1)Cn1c-2nc2ccccc21	-5	0	0	1
C/C(=N\NC(=S)NCCc1ccccc1)c1ccc(C)cc1	4	-4	2	-4
CCN(CC(=O)NCc1ccc(Cl)cc1)C(=O)/C=C/c1ccc(Cl)c([N+](=O)[O-])c1	3	-3	2	4
CCOC(=O)c1c(C)n(C)c2ccc(OCC(N)=O)cc12	70*	-2	-2	-6
CCCn1c(=O)c(C#N)cn(C2CC2)c1=O	-2	-4	1	-7
CCOC(=O)CC(=O)CSc1nc(-c2ccc3c(c2)OCO3)cc(C(F)(F)F)c1C#N	60*	-2	2	-4
CC(Sc1nnc(NCc2ccccc2)s1)C(=O)Nc1ccc2c(c1)C(=O)c1ccccc1C2=O (stereo not drawn)	50*	1	6	-6
O=C(NCc1cccnc1)c1ccc(Br)o1	1	-1	-1	-9
SMILES	AHR activator	APOBEC3A inh	NTR1 agonist	A3G deaminase
CC(C)c1ccc(C(=O)NNC(=O)C2C3CCC(C3)C2C(=O)O)cc1 (stereo not drawn)	14	-1	0	1
Cc1ccc(C(=O)NNC2=Nc3cccc4cccc2c34)cc1	79*	6	-1	-4
CC1CN(Cc2ccccc2)C(C)CC1O (stereo not drawn)	-1	0	1	-7
CC(C)CC(=O)Nc1cccc(-c2nc3ccccc3[nH]2)c1	58*	-1	3	-7
NC(=O)/C(=C/c1cccnc1)NC(=O)c1ccccc1	1	2	-1	2
CCN(CC)c1ccc2nc3ccc(N)cc3[n+](-c3ccccc3)c2c1	nt	17	17	11
O=C(NNC(=O)c1cc2cc3ccccc3nc2s1)c1cccc(C(F)(F)F)c1	48*	-2	-1	0
CC1(C)CC(N2CCN(Cc3ccccc3)CC2)=CC(=[N+]2CCCCC2)C1	1	32	0	15
CC(C)(C)C(=O)Nc1sc2c(c1C#N)CCN(Cc1ccccc1)C2	0	-9	0	-17
COc1ccc(Br)cc1Cn1nnc(C(=O)Nc2ccc3c(c2)OCCO3)c1N	60*	-1	1	-3
Cc1c(Cl)cccc1-n1cnc(=O)c2ccccc21	0	-4	5	-10
O=C(N/C(=C/c1ccc(Br)cc1)c1nc2ccccc2[nH]1)c1ccco1	67*	-5	0	-2
NNC(=O)c1ccc(Cn2cc(Br)cn2)o1	31	-2	-1	-5
N/C(=N\OC(=O)c1ccc(Cl)cc1Cl)c1ccccc1	82*	3	7	0
NNC(=O)c1cc(-c2cccs2)nc2ccccc12	15	4	0	-3
CC(C)N(C)Cc1nnnn1CC(=O)N(C)Cc1ccc(F)cc1	49*	-2	-1	-8
CCOc1ccccc1/C=C/c1onc(C)c1S(=O)(=O)N1CCC(C(=O)N2CCCCCC2)CC1	0	-4	0	-7
Cc1nc(-c2ccc(S(=O)(=O)Oc3ccc(Cl)cc3Cl)s2)cs1	1	2	6	3
COc1ccc(C2Nc3ccccc3C(=O)N2NC(C)=O)c(OC)c1 (stereo not drawn)	0	0	-1	-7
Cc1ccc(NC(=O)CC2S/C(=N/c3nccs3)N(C)C2=O)cc1C (stereo not drawn)	53*	0	10	1
CN(Cc1cnn(C)c1)S(=O)(=O)c1cccc([N+](=O)[O-])c1	3	-5	0	0
CCc1ccc(NC(=O)c2noc3c2CCc2ccccc2-3)cc1	24	1	1	3
O=C1CC(c2ccccc2)CC(O)=C1C=Nc1cccc(Cl)c1 (stereo not drawn)	48*	3	1	-1
CCn1nc(NC(=O)C2CCCO2)c2cc3cc(C)ccc3nc21 (stereo not drawn)	67*	-1	1	-3
Cc1nc(/N=C(\N)NC(=O)c2ccccc2)nc2ccccc12	63*	0	5	-6
SMILES	AHR activator	APOBEC3A inh	NTR1 agonist	A3G deaminase
COc1ccc2oc(C(=O)Nc3ccccn3)c(C)c2c1	72*	2	0	-3
CCN(CC)CCNC(=O)c1ccc(NC(=O)c2cccc(-n3cnnn3)c2)cc1	-2	1	0	-9
Brc1ccc(-c2nc(-c3ccccn3)no2)o1	51*	-1	0	-7
COc1ccccc1C(=O)Nc1cc(C)ccc1NC(=O)c1ccco1	65*	11	1	1
O=C(NC(=S)Nc1ccccc1N1CCCC1)c1ccc(F)cc1	71*	-1	3	1
COc1cccc2[nH]c3c(N4CCN(Cc5ccc6c(c5)OCO6)CC4)ncnc3c12	73*	-4	2	-8
CCCNC(=O)C1(S(=O)(=O)c2ccccc2)CC=CC1	1	-3	-1	-11
O=[N+]([O-])c1ccc(O)c(/C=N/Nc2nc3ccccc3[nH]2)c1	57*	-1	0	-5
CN(N)c1nc(-c2ccccc2)cc(-c2ccccc2)n1	66*	14	9	-1

Bioassay records (PubChem BioAssay)
